From PubChem BioAssay
Rows were chosen to be rich in hits. Some 6% of all compounds tested hit in one or more screens of this group.
Sfp PPTase inh – qHTS Assay for Inhibitors of Bacillus subtilis Sfp phosphopantetheinyl transferase (PPTase); Biochemical Sfp PPTase activity, qHTS; 4'-phosphopantetheinyl transferase ffp (Bacillus subtilis), Q9F4F7; Potency, µM, without a hit: largest response in the series, negative = inhibition, most hits filed as inhibitors; actives 3.5% (n = 310,000);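 further: the enzyme is Sfp with the accession as filed and its product quenches rhodamine fluorescence; 0% = enzyme reaction without inhibitor and -100% = no enzyme wells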
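Reaction rates are the 30-min fluorescence difference (ex 525, em 598 nm) in wells containing 15 nM Sfp, 5 uM rhodamine-CoA and 12.5 uM BHQ-2-YbbR at pH 7.6 with 10 mM MgCl2.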
Tau fluor cs – Counterscreen qHTS for Inhibitors of Tau Fibril Formation, Fluorescence Polarization; tau K18 P301L Alexa594 fluorescence, heparin fibrillization; Potency, µM (doses to about 57.7 µM), inactives show at the highest dose activity change, negative = decrease; actives 0.93% (n = 280,000); further: nearly all actives have a fitted effect of over 55% in size
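Human tau K18 P301L (15 uM unlabeled, 0.24 uM Alexa 594-labeled) in 100 mM sodium acetate pH 7 with 20 uM heparin, 6 hr at 37 C. ThT 30 uM added, 1 hr ambient; Alexa 594 FP and total fluorescence read at 555/632 nm.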
PLK1 PBD block – qHTS for Inhibitors of PLK1-PDB (polo-like kinase 1 - polo-box domain): Primary Screen. Serine/threonine-protein kinase PLK1 (Homo sapiens), P53350. Plk1 PBD binding of FITC phosphopeptide, fluorescence polarization. Potency, µM, for inactives: max response, negative = inhibition, most hits filed as inhibitors. actives 2.8% (n = 360,000); further: series mostly up to about 57 µM; nearly all actives have a fitted effect of over 65% in size
Target sequence (P53350 whole entry, looked up, the tested form may be a part): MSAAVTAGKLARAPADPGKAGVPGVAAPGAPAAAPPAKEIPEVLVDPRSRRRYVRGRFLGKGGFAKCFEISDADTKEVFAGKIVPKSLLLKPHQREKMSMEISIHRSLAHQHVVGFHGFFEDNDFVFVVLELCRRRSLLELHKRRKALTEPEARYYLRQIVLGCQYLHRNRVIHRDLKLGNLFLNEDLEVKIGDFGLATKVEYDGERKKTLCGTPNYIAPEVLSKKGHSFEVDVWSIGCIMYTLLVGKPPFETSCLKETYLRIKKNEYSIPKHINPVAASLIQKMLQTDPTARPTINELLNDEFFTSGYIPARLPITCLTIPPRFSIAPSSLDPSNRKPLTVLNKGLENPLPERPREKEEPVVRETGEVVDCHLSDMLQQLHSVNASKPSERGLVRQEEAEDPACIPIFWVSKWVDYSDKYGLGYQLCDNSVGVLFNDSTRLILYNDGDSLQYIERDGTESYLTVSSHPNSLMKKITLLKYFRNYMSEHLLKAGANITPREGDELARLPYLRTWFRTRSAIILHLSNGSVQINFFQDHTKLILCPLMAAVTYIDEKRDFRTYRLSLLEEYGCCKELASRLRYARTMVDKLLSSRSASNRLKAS
Tau fibril FP – qHTS for Inhibitors of Tau Fibril Formation, Fluorescence Polarization | Microtubule-associated protein tau (Homo sapiens), P10636 | K18 P301L tau heparin fibrillization, Alexa594 FP, 6 h | Potency, µM (titrated, usually from 57.7 µM), for the others: at the top dose activity, negative = inhibition, hits mostly inhibitors | actives 0.39% (n = 280,000); further: nearly all actives have a fitted effect of over 55% in size
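Human K18 P301L fragment (15 uM unlabeled plus 0.24 uM Alexa 594-labeled) in 100 mM sodium acetate pH 7 with compound, aggregation induced by 20 uM heparin for 6 hr at 37 C. ThT (30 uM) added for 1 hr, then Alexa 594 FP read.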
Tau fibril ThT – qHTS for Inhibitors of Tau Fibril Formation, Thioflavin T Binding; AID 1460, 2008; actives 2.1% (n = 270,000); recombinant tau K18 P301L (four-repeat tau fragment), heparin-induced fibrillization, ThT fluorescence; Microtubule-associated protein tau (Homo sapiens), P10636; Potency, µM (top dose mostly 57.4 µM), inactives show at the highest dose activity, negative = inhibition, usual class: inhibitors; further: nearly all actives have a fitted effect of over 55% in size
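Heparin-induced (20 uM) aggregation of recombinant human K18 P301L tau, 15 uM unlabeled with 0.24 uM labeled, pH 7 acetate buffer, 6 hr at 37 C with compound. Fibrils quantified by 30 uM ThT fluorescence after 1 hr ambient incubation.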
VDR inh – Inhibitors of the vitamin D receptor (VDR): qHTS; Vitamin D3 receptor (Homo sapiens), P11473; VDR-SRC2-3 peptide fluorescence polarization, 2 h; Potency, µM, inactives show max response, negative = inhibition, usual class: inhibitors; actives 0.93% (n = 400,000); AID 504847, 2011
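Fluorescence polarization assay of small-molecule disruption of VDR binding to coregulator peptide SRC2-3. Compounds and controls pin-transferred, then read after 2 h incubation at ambient room temperature.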
Starred values were filed as active, the others as inactive; ? = inconclusive; / = no result given; [ ] = dose if it differs, or a comment. The call rests on the fitted dose curve; in most records, active means well fitted curve in the direction sought with a large enough effect; inconclusive means small, poorly fitted or top-dose-only effect, or another doubt; inactive means no such curve, though single readings can be large; an effect the other way counts as inactive or inconclusive. Unless noted, on the % scale 0 is the no-effect control and ±100 the full control effect; potency means the concentration at half of the fitted maximal effect.

SMILES	Sfp PPTase inh	Tau fluor cs	PLK1 PBD block	Tau fibril FP	Tau fibril ThT	VDR inh
COc1cc(/C=C/C(=O)OCC(=O)Nc2ccc(C)c(S(=O)(=O)N3CCCCC3)c2)ccc1O	13%	14µM*[quencher]	7.5µM*	-3%	-8%	?
CCOC(=O)c1ccc(NS(=O)(=O)c2ccc3[nH]c(=O)[nH]c3c2)cc1	22µM*	-6%	12µM*	-6%	-18%	-19%
CCOC(=O)C(=CNc1ccc(Cl)cn1)C(=O)OCC	8%	-12%	-7%	0%	-8%	-12%
COc1ccc(-c2cnc(C(O)c3ccc(CN4CCCCC4)cc3)[nH]2)cc1 (stereo not given)	/	/	-12%	/	/	/
CC(=O)c1cccc(NC(=O)Cn2nc(C)n3cccc3c2=O)c1	/	-6%	/	?	?	4%
Nc1nonc1-c1nc2ccccc2n1CC(=O)Nc1ccccc1C(=O)O	/	-7%	/	-7%	-3%	-11%
Cc1[nH]c2ccccc2c1SCCNC(=O)c1ccc(S(=O)(=O)N2CCCC2)cc1	5%	16µM*[quencher]	-4%	6%	-15%	-10%
CCN=C1NN=C(c2cc(C)n(CCc3ccccc3)c2C)CS1	50µM*	-18%	-21%	-12%	?	-10%
CCN(CC)S(=O)(=O)c1ccc2oc(C(=O)NCc3ccc(C)cc3)c(C)c2c1	25µM*	-22%	?	2%	-17%	14%
Cc1nc(NS(=O)(=O)c2ccccc2)sc1NC(=O)Nc1ccccc1	45µM*	-9%	-28%	1%	-6%	-22%
Nc1ccc(C2=Nc3cccc4cccc(c34)N2)cc1	9%	2%	-18%	7%	0%	-19%
CCOC(=O)C1=C(N)Oc2cc(O)ccc2C1c1ccc(C)cc1 (stereo not given)	7%	/	-2%	/	/	-2%
CC(Sc1nc(NCc2ccccc2)nc(N2CCOCC2)n1)C(=O)Nc1ccccc1 (stereo not given)	25%	-10%	30µM*	-13%	10%	-21%
COc1ccc(CCNc2nc(-c3ccc(F)cc3)c(CC(=O)O)s2)cc1OC	35µM*	/	8.4µM*	/	/	79µM*
Cc1ccc(C)c(NC(=S)c2ccc3ccccc3n2)c1	10%	-24%	3%	-4%	?	-12%
C=C(C)C1CC=C(C)CC1 (stereo not given)	6%	/	/	/	/	4%
Cc1ccc(/C=C(\C#N)C(=O)NCc2ccco2)o1	50µM*	-2%	2%	-4%	-2%	-13%
S=C(CSc1ccccc1)Nc1cccc2ccccc12	/	/	11µM*	/	/	/
[O-]/C(=C(\C(=S)Nc1cccc2ccccc12)[n+]1ccccc1)c1ccc(Cl)s1	-28%	8%	-4%	5%	7%	-28%
CN(C(=O)Nc1ccccc1)C1CCS(=O)(=O)C1 (stereo not given)	8%	3%	0%	4%	-4%	-3%
CCN(CC)CCn1c(-c2ccccc2)nc2c(NCc3ccccc3)nc(C)nc21	11%	-13%	/	-8%	-4%	/
CC(CCc1ccco1)NC(=O)c1cccc2c1C(=O)N(C1CCCCC1)C2 (stereo not given)	-27%	-19%	-2%	-12%	?	-20%
Cc1cccc(C)c1NC(=O)CSc1nc(C2CC2)nc2ccccc12	-11%	/	-8%	/	/	-13%
Cc1cc(C)cc(NC(=O)Cn2cc(S(=O)(=O)NC(C)(C)C)c(S(=O)(=O)NC(C)(C)C)c2)c1	/	?	/	-8%	-2%	3%
COc1ccc(/C=C/N(CCc2ccc(OC)c(OC)c2)C(C)=O)cc1	14%	-19%[11.6 µM]	/	3%[11.6 µM]	-18%[11.5 µM]	/
SMILES	Sfp PPTase inh	Tau fluor cs	PLK1 PBD block	Tau fibril FP	Tau fibril ThT	VDR inh
Cc1cccc(C)c1NC(=O)COC(=O)c1cc(=O)c2ccccc2o1	3%	-4%	21µM*	-3%	/	?
Cc1ccc2c(c1)cc(CN(Cc1ccco1)C(=O)N1CCOCC1)c1nnnn12	6%	-5%	5%	2%	-5%	-11%
CCCc1nc2sc3c(c2c(=O)[nH]1)CCCC3	-3%	-13%	27µM*	-13%	-8%	79µM*
CCOc1cc(/C=N/Nc2nncc(-c3ccccc3)n2)ccc1O	12%	?	15µM*	2%	?	-11%
O=C(CSc1nccn1Cc1ccc(F)cc1)NCc1ccco1	/	4%	/	4%	6%	16%
Cc1cccc(-c2noc(-c3ccc(NC4CCCC4)c([N+](=O)[O-])c3)n2)c1	/	-8%	/	-7%	2%	26%
O=C1Nc2ccccc2/C1=N/N=C/c1ccc(-c2ccc([N+](=O)[O-])cc2)o1	7%	-28%	-1%	3%	2.8µM*	-12%
CCOC(=O)C1=C(C)N=c2s/c(=C\c3ccncc3)c(=O)n2C1c1ccc2c(c1)OCO2 (stereo not given)	-20%	?	-8%	?	25µM*	?
C/C(=N\Nc1ccc([N+](=O)[O-])cc1)c1ccc(-n2nncc2C)cc1	-1%	16µM*[quencher]	-1%	?	7.1µM*	1%
FC(F)(F)C(F)(F)C(F)(F)C(F)(F)C(F)(F)C(F)(F)C(F)(F)C(F)(F)Br	21%	/	/	/	/	-10%
COc1ccc(Cl)cc1NC(=S)Nc1cccnc1	25µM*	-17%	-20%	-9%	-6%	22%
CN(C(=O)COC(=O)c1cccnc1Cl)C1CCCCC1	/	/	6%	/	/	-13%
COc1cccc(C2C=C(Nc3ccccc3)C(=O)N2c2ccccc2)c1 (stereo not given)	63µM*	2%	-10%	5%	3%	-29%
CCOC(=O)C1CCCN(C(=O)CSc2ccccc2)C1 (stereo not given)	4%	7%	-25%	-2%	3%	12%
CCOc1ccc(CNC(=O)c2ccc3c(c2)nc2n3CCC(C)C2)cc1OC (stereo not given)	/	-6%	/	2%	-7%	6%
CCN(CC)CC(=O)Nc1cccc2c1C(=O)c1ccccc1C2=O	7%	-24%	?	3%	-14%	-8%
CCCOc1cccc(C(=O)N(Cc2sccc2C)C2CCS(=O)(=O)C2)c1 (stereo not given)	/	-19%	/	-3%	-12%	22%
CCCC(=O)N1CCC1(C)C(=O)NS(=O)(=O)c1cccc(Cl)c1 (stereo not given)	/	/	1%	/	/	/
